The values that follow come from PubChem BioAssay AID504444 (National Center for Advancing Translational Sciences (NCATS), 2011).

Hit rate of the full screen: of about 360,000 compounds, about 7,500 (2.1%) were called active. A call without a number means that no potency is given here. Not shown: some 20% with an inconclusive outcome. The sample as a whole holds a higher share of actives than the screen did. Unmarked numbers belong to inactive results. Calls come from the whole dose curve; as a rule, active = well fitted inhibition curve with a large enough effect; inconclusive = small, poorly fitted or top-dose-only effect, or effect the other way; inactive = flat fitted curve, though single readings scatter.
Potency is the fitted concentration of half-maximal effect.

The assay is described as follows: Nrf2 qHTS screen for inhibitors. Note: nearly all actives have a fitted effect of over 60% in size. The settings on record: A549 ARE-Fluc reporter, luciferase luminescence, 18-24 h; series mostly up to 46 µM. The procedure, abridged:
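Quantitative HTS in A549 cells stably bearing an antioxidant response element-firefly luciferase construct. Inhibition of Nrf2-driven transcription was scored by luminescence after 18-24 h of compound exposure at 37 °C.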
A general note: qHTS replaces the single test concentration by a dilution series.
For the compound `CCc1ccc(OCCCn2c(CCCNC(=O)C3CCCCC3)nc3ccccc32)cc1`, the Potency result was “inactive”.
Still for that read-out and setting: the value for `CC1=Nc2cc(C(=O)N3CCC(C)CC3)ccc2Sc2ccc(Cl)cc21` was 16.4 µM (active); that for `O=C(Nc1cccc(NC(=O)c2ccc(Br)cc2)c1)c1ccccc1` was “inactive”.
On the same count and under the same terms, the same measure for `OC[C@@H]1O[C@H](n2cnc3c(SCc4ccccc4)ncnc32)[C@H](O)[C@H]1O`: “inactive”; for `CCOc1ccc(N2C(=O)CC(N(O)c3ccccc3)C2=O)cc1` (stereo not drawn): “inactive”.
The same measure, in the same setting: the value for `CCCc1cc(=O)[nH]c(SCC(=O)Nc2ccc(C(=O)Nc3ccccc3OC)cc2)n1` was “inactive”; that for `O=C(NOCc1ccccc1)c1cccc([N+](=O)[O-])c1` was “inactive”; that for `COc1cc(OC)cc(-c2c(-c3ccc(F)cc3)c3cc(-c4ccc5cc[nH]c5c4)ccc3n2C)c1` was “inactive”.
As for `Cc1cccc(CC2(O)C(=O)Nc3ccccc32)n1` (stereo not drawn), the Potency result was “inactive”.
Same read-out and setting: the same measure for `O=C(Nc1nnc(SCc2ccc(Cl)cc2Cl)s1)C1COc2ccccc2O1` (stereo not drawn): “inactive”; for `Brc1nc2ncnc(NCc3ccco3)c2[nH]1`: “inactive”; for `Cc1c(C)n(Cc2ccc(Cl)cc2)c2ccc(C(=O)N3CCN(c4ccccc4F)CC3)cc12`: “inactive”.
The same measure, in the same setting: the same measure for `Cc1ccc(NC(=O)COc2ccc(/C=N\NC(=O)c3cccnc3)cc2)cc1C`: “inactive”; for `O=C(CN1C(=O)NC(Cc2ccccc2)(Cc2ccccc2)C1=O)NCC1CCCCC1`: 23.1 µM (active).
For `CN(C)S(=O)(=O)c1ccc(C(=O)NCC(C)(C)N2CCOCC2)cc1`, the Potency entry was “inactive”.
The same measure, in the same setting: the value for `CCCCOc1ccc(CN2C(=O)C(=O)c3cc(Br)cc(C)c32)cc1OC` was “inactive”; that for `O=C(Nc1ccc(N2CCOCC2)cc1)c1cccc(S(=O)(=O)N2CCOCC2)c1` was “inactive”; that for `CCOc1ccc(NC(=O)COC(=O)C2CCC(=O)N2)c([N+](=O)[O-])c1` (stereo not drawn) was “inactive”.
The same measure, in the same setting: the value for `NS(=O)(=O)c1ccc(CCNc2nc(C(F)(F)F)nc3ccccc23)cc1` was 23.1 µM (active); that for `CC(C)(C)C(=O)Nc1ccc(C(=O)N/N=C/c2ccccc2OC(=O)c2ccc(Cl)cc2Cl)cc1` was 13 µM (active).
The same measure, in the same setting: the same measure for `O=C(Nc1c(C(=O)N2CCN(c3ccc(F)cc3)CC2)oc2ccccc12)c1ccco1`: “inactive”.
As for `O=C(c1ccc(Cl)c(S(=O)(=O)N2CCCCC2)c1)N1CCCCCC1`, the Potency entry is “inactive”.
Same read-out and setting: the value for `O=C(NCCNc1ccccc1[N+](=O)[O-])c1ccccc1F` was “inactive”; that for `COc1cc(/C=N/NC(=O)Nc2ccccc2)ccc1OCCOc1ccccc1C` was 14.6 µM (active); that for `COc1ccc(NC(=O)Cn2c(=O)n(CCC(C)C)c(=O)c3cccnc32)cc1Cl` was “inactive”.
Still for that read-out and setting: the value for `NS(=O)(=O)c1ccc(NC(=O)COC(=O)c2c3c(nc4ccccc24)/C(=C\c2ccc4c(c2)OCO4)CCC3)cc1` was “inactive”; that for `CCCn1c(=N)n(CC(O)COc2ccccc2OC)c2ccccc21` (stereo not drawn) was “inactive”; that for `COc1cc(C(=O)N2CCN(S(=O)(=O)c3ccc(C(C)C)cc3)CC2)ccc1OCC(=O)N1CCOCC1` was “inactive”.
Same read-out and setting: the value for `Cc1ccc(C)c(N2CCN(C(=O)Cn3ncn4cccc4c3=O)CC2)c1` was 23.1 µM (active).
Take `O=C(NCCNc1ccc([N+](=O)[O-])cc1Cl)c1ccccc1F`: the Potency was 16.4 µM (active).
Same read-out and setting: the value for `O=C(NCCCN1CCOCC1)c1ccc(N2CCCC2)c([N+](=O)[O-])c1` was “inactive”; that for `CCOC(=O)c1c(C)[nH]c(C)c1S(=O)(=O)N1CCC(C(=O)Nc2ccc(C)c(Cl)c2)CC1` was “inactive”.
Same read-out and setting: the same measure for `CN(C)c1ccc(-n2cccc2/C=C2/SC(=Nc3ccc(F)cc3)NC2=O)cc1`: “inactive”; for `CCN1CCC(O)(/C=C/c2ccc(C)cc2)C(C(=O)/C=C/c2ccc(C)cc2)C1` (stereo not drawn): “inactive”; for `CC(=O)Nc1ccc(NC(=O)C2CCCN(S(=O)(=O)c3ccc(Cl)cc3)C2)cc1` (stereo not drawn): “inactive”.
The same measure, in the same setting: the value for `CCN(Cc1ccncc1)C(=O)CCc1ccccc1` was “inactive”; that for `CCCCOc1ccc(C(=O)Nc2cccc(-c3nc4ccccc4o3)c2C)cc1` was “inactive”.
With `CCOc1ccc(N2C(=O)CC(N(CCc3ccc(OC)c(OC)c3)C(=S)Nc3ccccc3)C2=O)cc1` (stereo not drawn), the Potency is 23.1 µM (active).
In the case of `COc1ccccc1CNC(=O)c1ccc(CS(=O)(=O)c2ccccc2)o1`, the Potency entry is “inactive”.
On the same count and under the same terms, the value for `Cc1ccc(C(=O)OCC(=O)NCc2cc(C)c(O)c(C)c2)cc1S(=O)(=O)N1CCCCC1` was “inactive”; that for `O=C(CC(O)(C(F)(F)F)C(F)(F)F)Nc1ccc(Cl)c(Cl)c1` was 2.91 µM (active).
Same read-out and setting: the same measure for `O=C(C(c1ccccc1)c1ccccc1)N1CCN(CC(O)COc2ccccc2)CC1` (stereo not drawn): “inactive”.
For `O=S(=O)(O)c1cc2onnc2c2ccccc12`, the Potency result was “inactive”.
Same read-out and setting: the same measure for `O=C(Nc1ccc(C(=O)N2CCOCC2)cc1)Nc1cccc(C(F)(F)F)c1`: “inactive”.
In the case of `CCC(=O)Nc1ccc2nc(SCC(=O)N3CCc4ccccc43)sc2c1`, the Potency entry is “inactive”.
Same read-out and setting: the value for `COc1cccc(CN2CCc3nc(SCC(=O)Nc4ccccc4)[nH]c(=O)c3C2)c1` was “inactive”.
Consider `Cc1ccc(-c2nc3ccccn3c2Nc2ccc(F)cc2)o1`, for which the Potency result is “inactive”.
As to `CN(C)c1ccc(Nc2c3c4c(cccc4n(C)c2=O)C(=O)c2ccccc2-3)cc1`, the Potency was 8.2 µM (active).
Still for that read-out and setting: the same measure for `CCCN(C(=O)COC(=O)CNS(=O)(=O)c1ccc(NC(C)=O)cc1)C1CCS(=O)(=O)C1` (stereo not drawn): “inactive”; for `O=C1OCC2=C1C(c1ccc(Cl)cc1)c1cc3c(cc1O2)OCO3` (stereo not drawn): “inactive”.
The same measure, in the same setting: the value for `O=C(Cc1ccc(NC(=O)C2CCCN(C(=O)CCc3ccccc3)C2)cc1)Nc1ccc(C(=O)N2CCOCC2)cc1` (stereo not drawn) was “inactive”; that for `Cc1cc(C)cc(NS(=O)(=O)c2ccc(F)cc2)c1` was “inactive”; that for `CCC(CO)Oc1cc(NCc2ccccc2)c2ncn(C3CCCC3)c2c1` (stereo not drawn) was “inactive”.
Still for that read-out and setting: the value for `Cc1ccc(-c2cn3c(n2)sc2cc(C(=O)NCCCc4ccccc4)ccc23)cc1` was “inactive”; that for `Cc1cccc(NC(=S)N2CCC(C(=O)c3ccc(F)cc3)CC2)c1` was “inactive”; that for `Cc1ccc(-c2cnc(NCc3ccc(C(C)C)cc3)n2C)cc1` was “inactive”.
Turning to `O=C(CNS(=O)(=O)c1ccccc1)N1CCN(C(=O)c2ccco2)CC1`, the Potency entry is “inactive”.
Turning to `COc1cccc(OC2=NS(=O)(=O)c3ccccc32)c1`, the activity change, negative = inhibition was 1.62% [at 65.3 µM].
For `COCCn1c(SCC(=O)Nc2ccccc2F)nc2c(c1=O)SCC2`, the Potency is 4.11 µM (active).
Same read-out and setting: the same measure for `CCOC(=O)c1ccc(NC(=O)C2CC(=O)N(c3ccc(C(C)C)cc3)C2)cc1` (stereo not drawn): “inactive”.
For the compound `Cc1ccccc1-n1c(SCC(=O)NCc2cccs2)nnc1-c1ccncc1`, the Potency result is “inactive”.
With `COc1ccc(CCNC(=O)c2cnc3sc(N4CCCCCC4)nn3c2=O)cc1OC`, the Potency entry is “inactive”.
Same read-out and setting: the same measure for `Cc1cccc2nc(-c3ccc(Cl)s3)c(Nc3ccc4c(c3)OCCO4)n12`: “inactive”; for `CCOc1ccc(CNC(=O)C2CCCN(S(=O)(=O)N(CC)c3ccc(OCC)cc3)C2)cc1` (stereo not drawn): 16.4 µM (active); for `Cc1ccc(C)c(OCC(=O)Nc2sc3c(c2C#N)CCCC3)c1C`: “inactive”.
Same read-out and setting: the same measure for `O=C(CC1SC(=Nc2ccccc2)N(Cc2ccccn2)C1=O)Nc1cccc(Cl)c1` (stereo not drawn): 25.9 µM (active).
On the same count and under the same terms, the same measure for `O=C1c2ccccc2C(=O)N1c1ccc(S(=O)(=O)N2CCOCC2)c2ccccc12`: “inactive”.
As for `Cc1nn(-c2ccccc2)c2c1C(c1ccc(F)cc1)C(C#N)=C(N)O2` (stereo not drawn), the Potency entry is “inactive”.
On the same count and under the same terms, the same measure for `CC1CCCC(NC(=O)c2cc(S(=O)(=O)N3CCCCC3)ccc2Cl)C1C` (stereo not drawn): “inactive”; for `Fc1ccc2[nH]c3c(N4CCSCC4)ncnc3c2c1`: 18.4 µM (active); for `O=C(N/N=C/c1cccc([N+](=O)[O-])c1)c1ccncc1`: “inactive”.
On the same count and under the same terms, the same measure for `CC(=O)NCCNC(=O)c1cc(-c2cccc3ccccc23)nc2ccccc12`: “inactive”; for `COc1ccc2sc(-c3ccc(N(C)C)cc3)c(C#CCO)c2c1`: “inactive”; for `CC(=O)N1c2ccc(S(=O)(=O)N3CCCC(C(=O)NCc4ccc(Cl)cc4)C3)cc2CC1C` (stereo not drawn): 8.2 µM (active).
Same read-out and setting: the same measure for `CCOc1ccc(NC(=O)c2ccc(NC(=O)COC(=O)c3ccc(NC(=O)CC#N)cc3)cc2)cc1`: “inactive”; for `CCOc1ccc(CNC(=O)C2CCN(c3nnc(-n4cccc4CNc4ccc(C)cc4)s3)CC2)cc1OC`: “inactive”.
Take `CC(C)S(=O)(=O)c1csc(NC(=O)Nc2ccc(Cl)cc2)c1Cl`: the Potency was 20.6 µM (active).
Same read-out and setting: the value for `O=C1c2ccccc2C(=O)C1c1ccccc1F` was “inactive”; that for `COCC(=O)N(C)[C@H]1C[C@H]2c3cc(Oc4ccccc4C)ccc3CCN2C(=O)[C@H]1[C@H](C)O` was “inactive”.
Same read-out and setting: the value for `Cc1cc(C(=O)NC2CCCc3c2cnn3-c2cccc(C)c2C)c(C)o1` (stereo not drawn) was 3.66 µM (active); that for `CCOc1ccccc1NC(=O)COc1ccc(S(=O)(=O)N2CCCC2)cc1` was “inactive”; that for `CCc1ccc(S(=O)(=O)n2ccnc2)cc1` was “inactive”.
`Cc1nnc(SCC(=O)N2CCN(c3ccccc3)CC2)n1-c1ccccc1`: the Potency entry was “inactive”.
With `Cc1cc(C)cc(C(=O)NC(CC(N)=O)c2ccc(N3CCC(N4CCCCC4)CC3)c([N+](=O)[O-])c2)c1` (stereo not drawn), the Potency entry was “inactive”.
Still for that read-out and setting: the same measure for `Cc1ccccc1-c1nc2cc(NC(=O)c3cccc(OCCC(C)C)c3)ccc2o1`: 6.51 µM (active); for `Cc1ccc(NC(=O)NC(C)c2c(-n3cccc3)sc(C)c2C)c(C)c1` (stereo not drawn): 18.4 µM (active).
Regarding `CC(=O)N1CCCc2cc(S(=O)(=O)CCC(=O)N3CCN(c4ccccc4)CC3)ccc21`, the Potency entry is “inactive”.
`CC(=O)c1c(C)[nH]c(C(=O)COC(=O)c2cccs2)c1C`: the Potency result is “inactive”.
Same read-out and setting: the same measure for `CC(C)(C)OC(=O)C[C@@H]1C/C=C\C[C@@H](CC(=O)N[C@H](CO)Cc2ccccc2)C(=O)NC[C@@H](c2ccccc2)OC1=O`: “inactive”; for `Cc1ccccc1C(=O)OC1OC(=O)C(Cl)=C1Nc1ccccc1` (stereo not drawn): 8.2 µM (active).
Consider `Cc1ccc(-c2nc3ccccn3c2Nc2c(C)cccc2C)o1`, for which the activity change, negative = inhibition was 3.18% [at 9.27 µM].
Take `O=C(O)CSc1nccc2ccccc12`: the Potency is 16.4 µM (active).
Same read-out and setting: the value for `CCOc1ccc(NC(=O)CCC(=O)N2CC(C)Oc3ccc(C)cc32)cc1` (stereo not drawn) was “inactive”.
